Source: the supplement of paper PMC6555819

Tested on: PPARg:RXRa IVT, anti-PPARg (NR concentration 270 nM, RXRa partner concentration 90 nM)
Experiment: PBM binding z-score (relative to random genomic background probes); higher = stronger binding; sequences stand for … in GC…GCGATTGACAGCGTAGAATGAAGG
Method in brief: (§1)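 Scanned fluorescence from custom Agilent 4×180K protein-binding microarrays was regression-normalized. Binding z-scores use random background probes as reference. Ligand-free nuclear receptor dimers were incubated on the arrays for 1 h and detected with antibodies against each partner (one per run).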

Sequence | PBM binding z-score
CAGCCTAGGTCAAGGCCAGTATAGGAGGAACGTT | 2.33
AGAATGAGGTTAAGATCAGGGTAACAGAATACAT | 3.28
GGAACGAGGGCATTCGAGTTAATAGCATGGCGAT | 2.26
TCTAGTTGGTCACGAAGGTCACACACGACGGGTA | 4.36
AATACAGGGTCATCGTAGGACAGAGTACGCACAG | 4.34
CCTACTGGGACACGAAAGGTCATTGATTCAGTGA | 5.78
ATCTCTAGATAACAAGTTCAGTGAAAGAGAGGAC | 0.236
TAGCCTCGGTCATGGGCCAGTATACCACGCGAAC | 0.53
AGAATGAGGTTACCAAGGATCAGGGAAACGCTTG | 3.37
CCTACCAGGCCAATCTGGGTCACTCAAGGCTTGA | 5.15
TCTCGGAGGAGACGAAAGGTCAGAGCTCGACATC | 1.49
AGTCGAAGTTCACTAGGTAACGTAAGATTCAGCT | 3.45
CGTCAAAGTTCAACTAAGATAACGTAAAGCACGC | 2.03
TAGCCTAGGTCATTGGGCCAGTACAGTACGCATC | 3.89
CGAAATAGGTCAGAACAGGACAGTGAAGGATGAT | 6.4
CCTGCTAGGTCATGGTCAACTAATCTACAGTATG | 4.48
CCTACTGGGCCAAGGACATTGATCAGTCAAAGCA | 3.05
CATCCAAGGTCAATGCTAGGTCAGTGAAAGCATT | 4.16
AGTCAAAGTTCATCTCGGTAACGTAAGATATGCT | 2.85
GCTTGTTGATCAAGGTTAAGAAAGACTAAGCTAA | 0.134

Sequence | PBM binding z-score
AGTCAAAGTTCAGAACGAGGTAACGTAAAGCACG | 2.1
CCTACTGGACCAAAGGTCATTGATTCCAATGCTC | 5.62
CCTCGGAGGACAACAGGAGGTCAGAGTTGCCAGA | 0.313
TCTTGTAGATCAATAGAGGTTAACAAAGTGCGCT | 1.38
GCTGCTAGGTCAACTGATGGTCAGCCAAAGCTCG | 3.92
ACTAGCAGGCCCAGGGTCACTCAAGATTAGTCCG | 0.714
TCTGCTAGGTCAGTTGGTGAGCTAACGAGCTGCC | 2.7
TCTGGGAGGACACGAAGGTCAGAGCTTTCCAGAG | 0.947
ATCGAAAGGTCGTTAGGTGAGTATACAGAAAGGC | 2.1
GCTTACGGGTCAAAGGTTATAGGATGAATAGAAT | 5.81
TCTGCTAGGTCAACGCTGGTCAGCTAATCTGCTA | 4.5
TTACCAAGGTGATCTGAGGTCGTTGATCCAACTC | 1.97
CAGCCGAGGTCAGGGCCAGTATAGGAGGAACGTT | 3.21
CCTCTGAGGACAGAAGGTCAGAGCTGTCCGCTTT | 0.36
TAGCCTAGGTCATTGAGCCAGTATAGTACGCATC | 2.41
AATACAGGGTCATCGTAGGCTAGAGTACGCACAG | 3.89
TTACCAAGGTGAAAGGTCGATGATGCACGCCTTG | 4.78
AAAGACAGGTGATGAAGGTAACTCAGGCTATCAT | 0.744
CCTAGCAGGCCAATCTGGGTCAATCAAGGCTTGA | 4.7
TCTATTAGTTGAAGGGCAGCCGACGAGTCCGTTT | 0.427

Tested on: PPARg DBDmut:RXRa IVT, anti-PPARg (DBD mutation: PPARg1 K132A/R137A, NR concentration 270 nM, RXRa partner concentration 90 nM)
Experiment: as above
Method in brief: as §1

Sequence | PBM binding z-score
CAGCCTAGGTCAAGGCCAGTATAGGAGGAACGTT | -0.75
AGAATGAGGTTAAGATCAGGGTAACAGAATACAT | 1.74
GGAACGAGGGCATTCGAGTTAATAGCATGGCGAT | -0.564
TCTAGTTGGTCACGAAGGTCACACACGACGGGTA | 1.5
AATACAGGGTCATCGTAGGACAGAGTACGCACAG | 1.42
CCTACTGGGACACGAAAGGTCATTGATTCAGTGA | 0.301
ATCTCTAGATAACAAGTTCAGTGAAAGAGAGGAC | 0.623
TAGCCTCGGTCATGGGCCAGTATACCACGCGAAC | -0.301
AGAATGAGGTTACCAAGGATCAGGGAAACGCTTG | 1.28
CCTACCAGGCCAATCTGGGTCACTCAAGGCTTGA | -0.114
TCTCGGAGGAGACGAAAGGTCAGAGCTCGACATC | -0.00299
AGTCGAAGTTCACTAGGTAACGTAAGATTCAGCT | 0.653
CGTCAAAGTTCAACTAAGATAACGTAAAGCACGC | 1.72
TAGCCTAGGTCATTGGGCCAGTACAGTACGCATC | -0.0279
CGAAATAGGTCAGAACAGGACAGTGAAGGATGAT | 1.62
CCTGCTAGGTCATGGTCAACTAATCTACAGTATG | 0.715
CCTACTGGGCCAAGGACATTGATCAGTCAAAGCA | -0.364
CATCCAAGGTCAATGCTAGGTCAGTGAAAGCATT | 0.505
AGTCAAAGTTCATCTCGGTAACGTAAGATATGCT | 1.54
GCTTGTTGATCAAGGTTAAGAAAGACTAAGCTAA | 0.234

Sequence | PBM binding z-score
AGTCAAAGTTCAGAACGAGGTAACGTAAAGCACG | 0.709
CCTACTGGACCAAAGGTCATTGATTCCAATGCTC | 0.797
CCTCGGAGGACAACAGGAGGTCAGAGTTGCCAGA | -0.9
TCTTGTAGATCAATAGAGGTTAACAAAGTGCGCT | 0.608
GCTGCTAGGTCAACTGATGGTCAGCCAAAGCTCG | 0.564
ACTAGCAGGCCCAGGGTCACTCAAGATTAGTCCG | -0.322
TCTGCTAGGTCAGTTGGTGAGCTAACGAGCTGCC | 0.403
TCTGGGAGGACACGAAGGTCAGAGCTTTCCAGAG | -0.643
ATCGAAAGGTCGTTAGGTGAGTATACAGAAAGGC | 1.14
GCTTACGGGTCAAAGGTTATAGGATGAATAGAAT | 2.01
TCTGCTAGGTCAACGCTGGTCAGCTAATCTGCTA | 0.648
TTACCAAGGTGATCTGAGGTCGTTGATCCAACTC | 0.232
CAGCCGAGGTCAGGGCCAGTATAGGAGGAACGTT | 0.298
CCTCTGAGGACAGAAGGTCAGAGCTGTCCGCTTT | -0.397
TAGCCTAGGTCATTGAGCCAGTATAGTACGCATC | 0.454
AATACAGGGTCATCGTAGGCTAGAGTACGCACAG | 1.38
TTACCAAGGTGAAAGGTCGATGATGCACGCCTTG | 0.899
AAAGACAGGTGATGAAGGTAACTCAGGCTATCAT | 0.665
CCTAGCAGGCCAATCTGGGTCAATCAAGGCTTGA | -0.527
TCTATTAGTTGAAGGGCAGCCGACGAGTCCGTTT | 0.454
